Source: PubChem BioAssay (National Center for Advancing Translational Sciences (NCATS))
The list is not random: actives were taken first. Their share in the collection is about 7.4%.
SMN2 splice enh – enhancers of SMN2 splice variant expression | HEK293 SMN2-luciferase splicing reporter, luminescence, 30-36 h | Potency, µM (doses to about 46.1 µM), usual class: activators | 2.8% of 210,000 active; further: nearly all actives have a fitted effect of over 55% in size
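HEK293 cells carry an SMN2 […]–luciferase reporter in which exon 7 inclusion puts luciferase in frame. Cells were plated 10-12 h before compound addition, then incubated 30-36 h at 37C. ONE-Glo luminescence was read; sodium butyrate at 4.5 mM final served as control.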
ELG1 genotoxic – inducers of genotoxicity in HEK293T ELG1-luciferase cells; Potency, µM (titrated, usually from 46 µM), actives largely listed as activators; HEK293T ELG1-luciferase reporter, luminescence, 16 h; 1.3% of 330,000 active; further: nearly all actives have a fitted effect of over 60% in size
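Genotoxic stress is detected as increased luminescence from luciferase-tagged ELG1 in HEK293T cells, measured with ONE-Glo after a 16 hr treatment at 37 °C.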
NPC1 promoter act – NPC1 promoter activation | Huh7 NPC1 promoter luciferase reporter, 24 h | Potency, µM (top dose mostly 9.22 µM), usual class: activators | 2.4% of 320,000 active | AID 485313; further: nearly all actives have a fitted effect of over 60% in size
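Luminescence read-out of NPC1 promoter-driven luciferase in stably transfected Huh7 cells; compounds delivered in DMSO and left 24 h at 37C, 5% CO2, qHTS titration format.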
Rab9 promoter act – activators of Rab9 promoter; Potency, µM (series often up to 9.22 µM), most hits filed as activators; AID 485297; 2.8% of 320,000 active; Huh7 Rab9 promoter-luciferase reporter, luminescence, 24 h; further: nearly all actives have a fitted effect of over 60% in size
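Using Huh7 cells stably transfected with Rab9 promoter–luciferase, compounds were incubated 24 h at 37 °C, 5% CO2; luciferase luminescence was read 10 min after reagent addition.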
FLuc counter – firefly luciferase modulation, counter-screen for miR-21 project; purified FLuc, Km substrates, luminescence inhibition; Potency, µM (top dose mostly 57.5 µM), most hits filed as inhibitors; 6.9% of 360,000 active; AID 588342; further: nearly all actives have a fitted effect of over 55% in size
Target sequence (P08659 whole entry, looked up): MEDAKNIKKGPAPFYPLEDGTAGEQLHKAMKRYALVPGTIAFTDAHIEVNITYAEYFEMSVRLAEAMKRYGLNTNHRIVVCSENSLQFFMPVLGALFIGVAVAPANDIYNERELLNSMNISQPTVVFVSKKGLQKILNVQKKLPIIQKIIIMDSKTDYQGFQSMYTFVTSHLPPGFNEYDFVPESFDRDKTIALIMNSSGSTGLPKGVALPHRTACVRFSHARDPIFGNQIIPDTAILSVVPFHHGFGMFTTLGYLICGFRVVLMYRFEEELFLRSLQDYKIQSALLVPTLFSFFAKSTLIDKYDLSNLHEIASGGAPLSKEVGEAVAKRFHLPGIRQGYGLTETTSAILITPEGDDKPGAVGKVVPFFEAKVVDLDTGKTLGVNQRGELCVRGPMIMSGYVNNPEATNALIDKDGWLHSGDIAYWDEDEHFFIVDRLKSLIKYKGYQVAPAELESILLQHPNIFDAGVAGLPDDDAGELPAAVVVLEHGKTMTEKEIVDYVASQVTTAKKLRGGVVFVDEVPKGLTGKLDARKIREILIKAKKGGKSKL
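Biochemical qHTS of compounds, final roughly 60 µM downward over six points, against 10 nM purified firefly luciferase using Km concentrations of substrates (10 uM D-luciferin, 10 uM ATP) in Tris acetate pH 7.5 buffer; luminescence output.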
A number is an active result; - = inactive; ? = inconclusive; . = no result given; [ ] = dose if it differs, or a comment. The call rests on the fitted dose curve; in most records, active means well fitted curve in the direction sought with a large enough effect; inconclusive means small, poorly fitted or top-dose-only effect, or another doubt; inactive means no such curve, though single readings can be large; an effect the other way counts as inactive or inconclusive.

SMILES | SMN2 splice enh | ELG1 genotoxic | NPC1 promoter act | Rab9 promoter act | FLuc counter
COc1ccc(CN(C)C(=O)c2ccc3c(=O)n4c(nc3c2)CCC4)cc1 | . | ? | 2.24µM | 1.78µM | 8.49µM
CSc1ccc(CCNC(=O)CN2C(=O)COc3ccc(S(=O)(=O)N4CCCC4)cc32)cc1 | - | . | . | . | -
CCCNS(=O)(=O)c1ccc(OCC(=O)Nc2ccc3c(c2)OCCO3)c(C)c1 | . | - | - | - | -
Cc1ccc(NC(=O)/C=C/c2ccccc2)c(Br)c1 | 8.9µM | . | . | . | 2.7µM
Cc1cc(N/N=C/c2ccc(Cl)cc2Cl)nc(NCc2ccccc2)n1 | - | - | - | - | ?
CCOC(=O)CSCc1nc(-c2ccc(Cl)cc2)oc1C | - | - | - | - | 17µM
O=C(COc1ccc2ccccc2c1Br)N1CCN(c2ccccn2)CC1 | - | - | - | - | -
O=C(N/N=C/c1ccc2c(c1)OCCO2)c1ccncc1 | . | - | - | - | 9.53µM
CC(=O)NC(Cc1ccc(C)cc1)C(=O)NC1CCN(C(=O)NCc2ccccc2)CC1 (configuration not stated) | . | - | - | - | -
Cc1ccc(-c2noc(CSc3nc(N)cc(N)n3)n2)cc1 | ? | - | 2.8µM | 2.2µM | 15µM
CSc1nc(N)nc2c1ncn2CC(=O)N[C@H](CO)Cc1c[nH]c2ccccc12 | . | - | . | . | .
CCc1ccc(/C=N/NC(=O)Cc2ccc(OC)c(OC)c2)s1 | . | - | - | - | -
CC(C)CC(=O)Nc1ccc(S(=O)(=O)Nc2cc3c(cc2N2CCOCC2)n(C)c(=O)c(=O)n3C)cc1 | . | . | . | . | -
O=C(Nc1ccc2ncccc2c1)c1cccc(Br)c1 | . | ? | ? | 2.5µM | 11µM
CN(C)S(=O)(=O)c1cccc(NC(=O)c2cc3ccccc3o2)c1 | - | - | - | ? | 8.5µM
CCC(=O)N1CCc2cc(S(=O)(=O)NCCC(=O)Nc3ccc(CC)cc3)ccc21 | - | . | . | . | -
O=C1C(c2cc(=O)c3ccccc3[nH]2)=C(O)c2ccccc21 | 1µM | 8.2µM | 1.58µM | 2.24µM | 0.757µM
C/C(=N/OC(=O)c1c(F)cccc1F)c1nccs1 | - | - | - | - | 4.78µM
O=C(O)c1ccc(Nc2nc(-c3cccnc3)cs2)cc1 | . | - | ? | ? | 5.4µM
CCCCc1ccc(NC(=O)OC)cc1 | - | - | - | - | 16.9µM
CCOc1ccc(N=Cc2ccc3ccccc3c2)cc1 | . | - | - | - | 0.76µM
CSc1ccccc1NC(=O)CSc1nnc(COc2ccccc2)o1 | . | - | - | - | -
Cc1cccc(S(=O)(=O)Nc2nc3ccccc3nc2OC(C)C)c1 | . | - | - | - | -
CCOC(=O)Cc1csc(NC(=O)COc2ccc3c(c2)CCC3)n1 | . | - | - | - | 12µM
COc1ccc(-c2nc(Cn3c(SCc4ccccc4F)nc4ccncc43)c(C)o2)cc1 | - | ? | - | - | -
SMILES | SMN2 splice enh | ELG1 genotoxic | NPC1 promoter act | Rab9 promoter act | FLuc counter
CCN(CC)c1ccc(/C=N/OC(C)C(=O)Nc2ccc(C)cc2)cc1 (configuration not stated) | - | - | - | - | ?
COc1cnc(-c2ccccn2)[nH]c1=O | - | - | - | - | -
CN(C)c1ccc(/C=C/C(=O)c2cc(Cl)ccc2O)cc1 | . | - | ? | - | 9.53µM
O=C(Nc1ccc(C(=O)c2ccc(C(=O)O)c(C(=O)O)c2)cc1)c1ccccc1 | . | - | - | - | 11µM
COc1ccc2sc(N(Cc3cccnc3)C(=O)C3CCCCC3)nc2c1 | . | . | . | . | -
O=C(CSc1nnc(-c2cccs2)o1)OCc1ccccc1 | - | - | - | - | -
CC(=O)Nc1cc(C(=O)OCC(=O)c2ccc(C)cc2)ccc1C | ? | ? | 4µM | 2.2µM | 6µM
O=C(Nc1ccsc1C(=O)O)c1cccc(C(F)(F)F)c1 | . | 16µM | 3.2µM | ? | 9.5µM
O=C(CSc1nnc(-c2ccccc2)o1)N1CCCC1 | . | - | ? | ? | ?
Cc1ccc(-n2ncc3c(NCCCN4CCOCC4)ncnc32)c(C)c1 | - | - | - | - | -
CCc1ccc(Nc2oc(C)cc(=O)c2C(C)=O)cc1 | - | - | - | - | 19µM
COc1cccc2sc3ccc(NCc4ccc5c(c4)OCO5)cc3c(=O)c12 | . | - | - | - | ?
Cc1cc(C)cc(-n2c(C)cc(/C=N/NC(=O)c3ccncc3)c2C)c1 | - | - | - | - | -
O=C(N/N=C/c1cc2c(cc1Br)OCO2)c1ccccn1 | . | ? | 2.5µM | 1.3µM | 2.7µM
Oc1ccc(-c2csc(Nc3cccc4ccccc34)n2)cc1O | . | - | - | - | ?
O=C1N=c2ccccc2=C1c1sc(NS(=O)(=O)c2ccccc2)nc1O | - | - | - | - | ?
CC(C)N1CCc2c(sc(NC(=O)c3nc4ccccc4s3)c2C(N)=O)C1 | - | - | - | - | 16.9µM
CCOC(=O)N1CCN(Cc2nc3cc(NC(=O)c4cccs4)ccc3n2CC)CC1 | . | - | - | - | -
COc1ccc(C(=O)Oc2cc(-c3ccc4c(c3)OCO4)cc(=O)c3c(C)oc(C)c23)cc1 | - | . | . | . | -
O=C(O)c1cc(-c2ccc3c(c2)OCO3)nc2ccc(Br)cc12 | - | - | - | - | 3µM
COc1ccc(OCC(=O)Nc2cc(-c3ccccc3F)nn2-c2ccccc2)cc1 | . | . | . | . | -
O=C(OCC(=O)N1CCCc2ccccc21)c1ccccc1[N+](=O)[O-] | . | ? | ? | ? | 15µM
CC(C)(CN1CCN(C(c2ccccc2)c2ccccc2)CC1)NS(=O)(=O)c1ccccc1 | . | - | - | - | -
O=C(/C=C/c1ccccc1)N1CCC(c2ccccc2)C1 (configuration not stated) | 11µM | 6.5µM | 3.2µM | 1.6µM | 4.8µM
C=CCn1c(SCC(=O)NCCOC)nnc1-c1cc2c(s1)CCC(CC)C2 (configuration not stated) | - | - | - | - | 9.53µM
SMILES | SMN2 splice enh | ELG1 genotoxic | NPC1 promoter act | Rab9 promoter act | FLuc counter
C/C(=N\Nc1nc(C)cc(-c2ccccc2)n1)c1cccc(N)c1 | . | - | - | - | 3.4µM
N/C(=N\OC(=O)COc1ccc2ccccc2c1Br)c1ccncc1 | - | ? | - | - | 21.3µM
CCOC(=O)C1CCCN(C2=NC(=O)/C(=C/c3ccc(OC)cc3)S2)C1 (configuration not stated) | . | - | - | - | -
CCc1ccc(-c2ccc(SCC(=O)NCC3CCCO3)nn2)cc1 (configuration not stated) | 14.1µM | - | ? | ? | 3.38µM
COc1ccc(C(=O)Nc2cccc3cccnc23)cc1OC | - | - | - | - | 21.3µM
O=C(O)CCCc1nc2ccccc2s1 | ? | - | - | - | ?
CCCOc1ccc(-c2csc(N)n2)cc1[N+](=O)[O-] | 11µM | ? | ? | 2.8µM | 11µM
Cc1cc(-c2ccc(N3CCOCC3)cc2)nc2ccccc12 | . | ? | ? | ? | 1.5µM
O=C1NC(c2ccccc2)=N/C1=C/c1ccco1 | 12.6µM | ? | 3.55µM | 3.16µM | 2.13µM
CN(C)c1ccc(NC2=C(Cl)C(=O)c3ccccc3C2=O)cc1 | - | ? | - | - | 7.6µM
COc1ccccc1C(=O)NNC(=O)c1ccccc1Br | . | - | - | - | ?
